# Screens deposited in PubChem by National Center for Advancing Translational Sciences (NCATS).
# Rows were chosen to be rich in hits. Some 2.4% of all compounds tested hit in one or more screens of this group.
# POLI inh = inhibitors of human DNA polymerase iota. Q9UNA4. Pol iota fluorescent replication assay, 10 min. Potency, µM (highest dose often 115 µM), inactives show at the highest dose activity, negative = inhibition, usual class: inhibitors. hit rate 1% among 390,000
#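 Pol iota at 10 nM preincubated 15 min with compounds at room temperature; reaction started with fluorescent substrate, 50 nM final. Fluorescence read kinetically at 0 and 10 min; buffer-only wells as negative control.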
# Pol kappa inh-1 = blocks human DNA polymerase kappa activity; AID 588579; Q9UBT6; Potency, µM (series often up to 107 µM), inactives show at the top dose activity, negative = inhibition, actives largely listed as inhibitors; hit rate 0.53% among 400,000; purified Pol kappa, fluorescent DNA synthesis assay, 10 min; also: % is scaled to controls: 0 for no effect and ±100 for the full control effect
#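 Inhibition of 10 nM Pol kappa is measured by a fluorescent read-out at 0 and 10 min following addition of 50 nM substrate (final), with a 15-min room-temperature compound preincubation.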
# FEN1 inh = inhibitors of human flap endonuclease 1; Recombinant FEN1 flap cleavage, fluorescence, 15 min; Potency, µM (highest dose often 114 µM), for the others: at the top dose activity change, negative = inhibition, hits mostly inhibitors; hit rate 0.35% among 390,000; AID 588795; also: % is scaled to controls: 0 for no effect and ±100 for the full control effect; nearly all actives have a fitted effect of over 65% in size
#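 With each library titrated from low to high concentration, compounds met 10 nM FEN1 for 15 min at room temperature before 50 nM substrate was added; readings at 0 and 15 min fed four-parameter Hill curve fits.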
# TDP1 block = inhibitors of human tyrosyl-DNA phosphodiesterase TDP1 | Q9NUW8 | recombinant TDP1, AlphaScreen DNA substrate cleavage | Potency, µM (series often up to 130 µM), for inactives: top-dose activity change, negative = inhibition, most hits filed as inhibitors | hit rate 0.28% among 350,000 | AID 485290; also: % is scaled to controls: 0 for no effect and ±100 for the full control effect; nearly all actives have a fitted effect of over 40% in size
#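 Signal: AlphaScreen proximity between streptavidin donor and anti-FITC acceptor beads on intact substrate. Reaction: Tdp1 1 nM, substrate 15 nM final, 5 min RT after 15 min compound preincubation.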
# Pol beta inh = inhibitors of human DNA polymerase beta. hit rate 1.3% among 340,000. Pol beta primer extension/strand displacement, fluorescence kinetic. Potency, µM (highest dose often 114 µM), for inactives: top-dose activity change, negative = inhibition, usual class: inhibitors. P06746. AID 485314; also: % is scaled to controls: 0 for no effect and ±100 for the full control effect
#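 Preincubation: enzyme (10 nM) with compound, 15 min, RT. Reaction: substrate added to 50 nM final. Reads: 0 and 10 min. Analysis: normalized, Hill fit.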
# Pol eta inh-1 = blocks human DNA polymerase eta activity. Potency, µM (doses to about 114 µM), for inactives: top-dose activity change, negative = inhibition, most hits filed as inhibitors. AID 588591. Q9Y253. hit rate 1.2% among 390,000. recombinant Pol eta, fluorescent DNA replication assay; also: % is scaled to controls: 0 for no effect and ±100 for the full control effect
# Target sequence (Q9Y253 whole entry, looked up): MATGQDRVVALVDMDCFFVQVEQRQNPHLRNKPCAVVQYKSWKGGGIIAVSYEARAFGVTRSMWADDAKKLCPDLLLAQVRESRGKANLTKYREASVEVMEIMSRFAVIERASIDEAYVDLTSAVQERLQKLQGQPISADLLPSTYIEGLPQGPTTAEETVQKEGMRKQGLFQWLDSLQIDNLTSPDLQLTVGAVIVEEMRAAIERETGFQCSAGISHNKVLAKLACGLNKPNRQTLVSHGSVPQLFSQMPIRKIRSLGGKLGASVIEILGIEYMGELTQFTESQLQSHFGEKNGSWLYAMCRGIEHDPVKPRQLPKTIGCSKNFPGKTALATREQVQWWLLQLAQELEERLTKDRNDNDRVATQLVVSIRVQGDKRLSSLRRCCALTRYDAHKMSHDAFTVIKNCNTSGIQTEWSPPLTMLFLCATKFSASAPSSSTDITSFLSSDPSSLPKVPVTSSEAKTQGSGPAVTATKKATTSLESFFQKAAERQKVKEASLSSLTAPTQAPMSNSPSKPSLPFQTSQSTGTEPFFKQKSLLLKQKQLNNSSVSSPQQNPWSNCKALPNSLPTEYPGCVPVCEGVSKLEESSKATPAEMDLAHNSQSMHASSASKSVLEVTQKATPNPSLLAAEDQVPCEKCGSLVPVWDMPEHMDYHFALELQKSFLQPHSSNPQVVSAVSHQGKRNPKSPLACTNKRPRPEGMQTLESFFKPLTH
#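 Pol eta (10 nM) was preincubated with compounds for 15 min at room temperature, after which fluorescent replication substrate (50 nM final) was added to start the reaction. Fluorescence was read kinetically at 0 and 10 min.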
# TbPGK inh = blocks T. brucei phosphoglycerate kinase; shares compounds with Pol kappa inh-1; Potency, µM (titrated, usually from 57.5 µM), inactives show at the top dose activity change, negative = inhibition, usual class: inhibitors; TbPGK coupled GAPDH assay, Kinase-Glo luminescence; AID 686980; hit rate 79% among 500; also: % is scaled to controls: 0 for no effect and ±100 for the full control effect; nearly all actives have a fitted effect of over 65% in size
# POLI cherry-pick = Inhibitors of human DNA polymerase iota, confirmation. shares compounds with Pol kappa inh-1. Pol iota primer extension, TAMRA/BHQ fluorescence. Potency, µM, most hits filed as inhibitors. hit rate 77% among 1,500. AID 720496
# Pol kappa inh-2 = confirmation of human DNA polymerase kappa inhibitors. purified Pol-kappa, fluorescent strand-displacement substrate. Potency, µM, actives largely listed as inhibitors. AID 720501. hit rate 76% among 920. shares compounds with Pol eta inh-1
# Pol eta inh-2 = confirmation of human DNA polymerase eta inhibitors. shares compounds with Pol eta inh-1. hit rate 64% among 2,600. Pol eta primer extension, TAMRA/BHQ fluorescence, 10 min. Potency, µM, most hits filed as inhibitors
# * hit, by the source's call; ? = inconclusive; / = not tested or not shown; [ ] = another dose, or the depositor's remark. Calls follow the shape of the dose curve; as a rule, active = well fitted curve in the direction sought with a large enough effect; inconclusive = small, poorly fitted or top-dose-only effect, or another doubt; inactive = no such curve, though single readings can be large; an effect the other way counts as inactive or inconclusive. Potency is read from the fitted curve at half-maximal effect.
SMILES,POLI inh,Pol kappa inh-1,FEN1 inh,TDP1 block,Pol beta inh,Pol eta inh-1,POLI cherry-pick,Pol eta inh-2,others
O=C1NN(c2ccccc2)C(=O)/C1=C\c1ccc(-c2cc([N+](=O)[O-])ccc2O)o1,15.8µM*,39.8µM*,?,3.6%,10µM*,20µM*,?,26.9*,
O=C1NC(=O)C(c2ccccc2)(c2ccccc2)N1S(=O)(=O)c1ccccc1,/,/,/,/,/,-5.4%,/,/,
COc1ccc(C2Nc3ccccc3C(=O)N2Cc2ccc(-c3ccccc3)cc2)cc1COc1ccc(NC(C)=O)cc1 (stereo not given),/,/,/,-3.1%,/,/,/,/,
Cc1ccc(S(=O)(=O)N(CC(=O)O)Cc2ccco2)cc1,28.2µM*,?,-16.0%,22.4µM*,?,17.8µM*,67*,19*,
O=C1NC(=Nc2ccc(O)cc2)S/C1=C/c1ccco1,6.9%,-33.6%,-1.1%,-3.7%,?,-9.8%,/,/,
COc1cccc(-c2cc(C(=O)NC3CC3)c3ccccc3n2)c1,37.2%,-0.4%,-8.6%,1.6%,27.2%,-18.9%,/,/,
Cc1cc(O)cc2c1C(=O)/C(=C/c1ccco1)O2,?,?,-22.5%,/,?,-32.8%,/,/,
CC[C@]12c3[nH]c4cc(-c5ccco5)ccc4c3CCN1C(=O)[C@@H](CC(=O)NCCCn1ccnc1)C[C@@H]2C(=O)N1CCN(C(=O)C2CC2)CC1,-8.5%,7.7%,14.8%,1.7%[56.1 µM],/,-12.2%,/,/,
O=[N+]([O-])c1ccc2c(c1)C=C/C2=C\c1ccccc1,12.5%,-3.2%,46.6%,/,/,/,/,/,
COc1ccc2c(C)nc(Nc3nc(C)c(C)c(=O)[nH]3)nc2c1,8.3%,10.8%,44.7µM*,5.1%,200.4%,?,53.2*,75.7*,
O=C(O)c1ccc(Nc2nc3ccccc3nc2NS(=O)(=O)c2cccs2)cc1,?,?,?,0.7%,14.5%,10.1%,/,/,
Cc1nc2ccccn2c1C(=O)N/N=C/c1ccc([N+](=O)[O-])o1,11.2µM*,50.1µM*,?,?,31.6µM*,7.94µM*,59.7*,33.8*,
Cc1cc(C)c(S(=O)(=O)/N=C2\C=C(Nc3ccc(C(=O)O)cc3)C(=O)c3ccccc32)c(C)c1,14.1µM*,89.1µM*,?,6.5%,22.4µM*,11.2µM*,67*,16.9*,
C=C(C)C(=O)Oc1ccc(N=Nc2ccc(C)cc2)ccc1=O,?,50.1µM*,?,/,/,3.55µM*,23.8*,19*,TbPGK inh=1.46µM*;Pol kappa inh-2=10.6*
Cn1cccc1C(=O)N1CCC2(CCN(Cc3nccs3)CC2)CC1,/,-2.6%[60.1 µM],/,/,/,/,/,/,
CCC(=O)Oc1ccc2c(c1)O/C(=C\c1ccco1)C2=O,?,?,-26.0%,0.0%,?,?,/,/,
CCOc1ccc(CCNC(=O)C2CC=CCC2C(=O)OC(C)C)cc1OCC (stereo not given),18.3%,-5.2%[60.1 µM],19.4%,/,16.9%,-1.0%,/,/,
Cc1noc(C)c1-c1nccc(N(C)Cc2ccco2)n1,/,-4.1%[60.1 µM],/,/,/,/,/,/,
Cc1ccccc1CN1C(=O)C(O)(c2c[nH]c3ccccc23)c2cc(Cl)ccc21 (stereo not given),?,2.0%,?,-1.9%,-6.9%,-24.2%,/,/,
CC(C)CN(C(=O)COC(=O)c1ccc(C#N)cc1)C1CCS(=O)(=O)C1 (stereo not given),76.8%,-8.8%,-0.1%,1.6%,/,-9.1%,/,/,
Nc1ncc(N=Nc2cc(C(=O)O)ccc2Cl)s1,7.94µM*,79.4µM*,?,/,?,12.6µM*,59.7*,21.3*,
COc1ccc(Cc2nc3ccccc3n2CC(=O)N/N=C/c2ccc(C)cc2O)cc1OC,20µM*,?,?,0.0%,7.94µM*,?,9.47*,67.5*,Pol kappa inh-2=29.9*
O=C(CCCN1C(=O)/C(=C/c2ccco2)SC1=S)Nc1cccc(C(=O)O)c1,14.1µM*,22.4µM*,?,/,3.16µM*,20µM*,23.8*,15.1*,
N#Cc1c(SCC(=O)Nc2nccs2)sc2c(O)cc(=O)[nH]c12,12.6µM*,44.7µM*,44.7µM*,/,8.91µM*,14.1µM*,47.4*,30.1*,Pol kappa inh-2=16.8*
Cc1ccc(NC(=O)c2ccc3c(c2)CCC(=O)N3)cc1C,/,/,/,-10.7%,/,/,/,/,
SMILES,POLI inh,Pol kappa inh-1,FEN1 inh,TDP1 block,Pol beta inh,Pol eta inh-1,POLI cherry-pick,Pol eta inh-2,others
Cc1ccc(C(=O)OCC(=O)c2ccc(CC(=O)N3CCOCC3)s2)c(C)c1,12.6µM*,17.8µM*,-0.5%,50.1µM*,/,15.8µM*,42.3*,?,Pol kappa inh-2=37.7*
O=C(CCN1C(=O)/C(=C/c2ccc3c(c2)OCO3)SC1=S)Nc1ccccc1,18.0%,-9.8%,14.0%,3.4%,-12.3%,-14.6%,/,/,
O=C(COC(=O)c1ccccc1O)Nc1ncc(Cl)cc1Cl,39.8µM*,35.5µM*,?,/,6.1%,17.8µM*,?,26.9*,
O=C(O)C1NCc2[nH]cnc2C1c1ccccc1 (stereo not given),/,/,/,/,/,/,59.7*,?,
Cn1c(-c2ccccc2)cc(=O)c2ccccc21,45.1%,-4.4%[60.1 µM],3.5%,-3.4%,-3.1%,-12.8%,/,/,
CCN(CC)C(=O)C1=C(C)N(CCCN2CCCC2=O)C(=O)C(CC(=O)NCc2cccc3ccccc23)C1 (stereo not given),/,/,/,/,/,-3.6%,/,/,
CCOc1ccc(C(=O)c2ccccc2C(=O)O)cc1OCC,16.6%,-2.9%,-0.4%,0.0%,17.1%,-10.4%,/,/,
CCOc1cc(/C=C2\C(=O)NN(c3ccccc3)C2=O)cc([N+](=O)[O-])c1O,11.2µM*,44.7µM*,?,?,20µM*,15.8µM*,?,30.1*,
O=[N+]([O-])c1ccc(C=NNC(=S)NN=Cc2ccc([N+](=O)[O-])cc2)cc1,14.1µM*,25.1µM*,?,/,/,?,18.9*,42.6*,Pol kappa inh-2=16.8*
CCOc1cc(C(=O)NCc2ccco2)cc(OCC)c1OCC,31.1%,-4.1%,-9.7%,/,18.3%,-8.6%,/,/,
